Assay outcomes from PubChem.
Rows were chosen to be rich in hits. Some 21% of all compounds tested hit in one or more screens of this group.
HCV inhibitor = HCV inhibition. Potency, µM (top dose mostly 41.8 µM), for inactives: top-dose activity change, negative = inhibition, usual class: inhibitors. Huh7.5.1 HCVcc-Cre infection, luciferase reporter, 44 h. 340,000 compounds, 3.4% hits. AID 651820; further: potency means the concentration at half of the fitted maximal effect; on the % scale 0 is the no-effect control and ±100 the full control effect
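Compounds are dispensed onto cells plated 4 h earlier at 1,000 per well, with HCVcc-Cre virus (about 0.5 moi) added next. Following 44 h of culture, luminescent signal is measured for 15 sec after 15 min with substrate at room temperature.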
AMA1 RON2 block = AMA1-RON2 (P. falciparum) interaction inhibition. AlphaScreen AMA1-biotinylated RON2 peptide binding. Potency, µM (doses to about 58.2 µM), for inactives: at the top dose activity change, negative = inhibition, usual class: inhibitors. 360,000 compounds, 0.2% hits. AID 720542;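 further: potency means the concentration at half of the fitted maximal effect; 0% = vehicle wells and -100% = peptide control; nearly all actives have a fitted effect of over 45% in size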
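AMA1 (3D7) with his tag at 25 nM final met compounds first, then biotinylated RON2 peptide at 25 nM; detection used donor plus acceptor beads, 10 µg/mL apiece, read by AlphaScreen after 30 min at room temperature.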
Pf growth 48h = inhibits P. falciparum growth in the first generation, 48 h | Potency, µM (top dose mostly 28.7 µM), for inactives: at the top dose activity change, negative = inhibition, actives largely listed as inhibitors | 310,000 compounds, 5.9% hits | AID 504832 | P. falciparum luciferase growth in erythrocytes, 48 h; further: potency means the concentration at half of the fitted maximal effect; on the % scale 0 is the no-effect control and ±100 the full control effect
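Erythrocytes infected with P. falciparum carrying an integrated firefly luciferase reporter (2% hematocrit, 0.1% parasitemia final) were exposed to compounds in RPMI 1640 with 0.5% Albumax at 37 C, 5% CO2. Growth inhibition was scored as reduced luminescence.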
Shiga inhibitor = inhibitors of Shiga toxin in Vero cells. 290,000 compounds, 9.2% hits. inhibition, % at 38.7 µM. Vero cells, Shiga toxin protein synthesis inhibition reporter; in the data active means inhibition mostly above about 28%, no sharp cut-off; inactive means mostly below about 43%; further: 0% is about no effect
Pf growth 96h = inhibits malaria parasite growth, 96 h; P. falciparum luciferase reporter growth, 96 h; Potency, µM (highest dose often 28.7 µM), inactives show top-dose activity change, negative = inhibition, actives largely listed as inhibitors; 320,000 compounds, 6.9% hits; AID 504834; further: potency means the concentration at half of the fitted maximal effect; on the % scale 0 is the no-effect control and ±100 the full control effect
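P. falciparum expressing integrated firefly luciferase grown in erythrocytes (2% hematocrit, 0.05% parasitemia final) with compounds for 96 hours at 37 C, 5% CO2. Growth inhibition read as loss of luminescence after adding luciferase detection reagent.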
CHX counter = counter-screen for Shiga toxin inhibitors: cycloheximide protein synthesis inhibition; AID 2314; 300,000 compounds, 12% hits; max response, %; cell reporter, cycloheximide protein synthesis inhibition counterscreen; in the data active means max response mostly above about 13%, no sharp cut-off; inactive means mostly below about 14%; further: read at 38.3 µM for the half of the compounds with a filed dose; 0% is about no effect
Starred values were filed as active, the others as inactive; ? = inconclusive; / = no result given; [ ] = another dose, or the depositor's remark. Unless noted, the call rests on the fitted dose curve; in most records, active means well fitted curve in the direction sought with a large enough effect; inconclusive means small, poorly fitted or top-dose-only effect, or another doubt; inactive means no such curve, though single readings can be large; an effect the other way counts as inactive or inconclusive.

SMILES	HCV inhibitor	AMA1 RON2 block	Pf growth 48h	Shiga inhibitor	Pf growth 96h	CHX counter
O=c1ccccn1CCOc1ccccc1Cl	2%	-5%[11.6 µM]	27%	45*	1%	19*
CCc1ccc(NC(=O)[C@H](C)NC(=O)C2CCN(C(=O)[C@@H](N)Cc3ccccc3)CC2)cc1	-3%	0%	26%	23*	61%	16*
COc1ccc(S(=O)(=O)N2CCN(Cc3cccc(OC)c3)CC2)cc1	5%	0%	15%	-11	?	-3
CCCCCc1cc(=O)oc2c(C(CCN3CCCC(C)C3)c3cc(OC)c(OC)c(OC)c3)c(OC)cc(OC)c12 (centres undefined)	-17%[8.37 µM]	-24%	2.6µM*	11	0.37µM*	-6
CCc1nc(SCc2ccc(OCC(C)C)cc2)n[nH]1	?	16%	45%	58*	10µM*	32*
Nc1nnc(COc2ccc(Br)cc2Br)s1	-26%	1%	60%	92*	42%	21*
O=C(O)c1cccc(Nc2ncnc3ccc(Br)cc23)c1	-3%	-2%	7%	43*	28%	25*
CCn1ncc(CNC(=O)CCSc2nc(-c3ccco3)cc(C(F)(F)F)n2)c1C	10µM*	-6%	?	-3	60%	-1
Cc1ccc(NC(=O)NC2CCCCCCC2)cc1C	5%	11%	4%	19	?	27
Nc1ccccc1-n1c(=O)n(Cc2ccccc2F)c(=O)c2[nH]cnc21	15%	0%	-17%	-4	1%	1
COC(=O)C1C(=O)N(S(=O)(=O)c2ccc([N+](=O)[O-])cc2)c2ccccc21 (centres undefined)	/	-5%	/	/	/	/
c1ccc(Oc2nc3ccccc3n3cccc23)cc1	10µM*	4%	-4%	-9	-23%	-3
COC(=O)N/N=C/c1cc(N=Nc2ccccc2)ccc1O	-10%	71%	?	47	?	25*
CC(C)(C)c1ccc(C(=O)NNC(=O)C(=O)N2CCCCC2)cc1	/	17%	-9%	39*	12%	17*
Cc1cc(=O)[nH]c(N2CCCNCC2)n1	19%	-3%	12µM*	-11	-32%	-1
CCOC(=O)C1=C(N)Oc2cc(C)n(CCc3ccc(OC)c(OC)c3)c(=O)c2C1c1cccnc1 (centres undefined)	-10%	0%	2.3µM*	-11	10µM*	3
C[C@H](NC(=O)CNC(=O)[C@@H](NC(=O)[C@H](Cc1ccccc1)NC(=O)CNC(=O)CNC(=O)[C@@H](N)Cc1ccccc1)[C@@H](C)O)C(=O)N[C@@H](CCCN=C(N)N)C(=O)N[C@@H](CCCCN)C(=O)N[C@@H](CO)C(=O)N[C@@H](C)C(=O)N[C@@H](CCCN=C(N)N)C(=O)N[C@@H](CCCCN)C(N)=O	/	/	/	-13	/	-3
O=C(NCc1ccc2c(c1)CCO2)Nc1ccccc1	-10%	0%	?	54*	135%	61*
O=C(COC(=O)c1cncc(Br)c1)Nc1ccc(F)c(F)c1F	?	-5%	35%	/	39%	/
COc1ccc(CN2C(=NC(=O)COc3ccccc3)SC3CS(=O)(=O)CC32)cc1 (centres undefined)	2%	10%	?	-8	?	-3
COc1ccc(NC(=O)c2csc(Cc3ccc(Cl)cc3)n2)cc1	-3%	-8%	3%	23	34%	10
CCOC(=O)/C=C1/SCC(=O)N1CCOc1cccc(Br)c1	?	-4%	/	/	/	/
COc1ccc(C2CC(c3ccccc3)Oc3ccc(OC)cc32)cc1 (centres undefined)	/	/	/	3	/	9
CCOC(=O)C1CCCN(C(=O)c2cn(C)c(=O)c3cc(OC)c(OC)cc23)C1 (centres undefined)	-8%	-1%	-7%	-3	6.6µM*	-4
O=C(NCCc1ccc(Cl)cc1)C1CCN(C(=O)c2ccc(F)cc2)CC1	-2%	26%	-24%	-3	-22%	-3
SMILES	HCV inhibitor	AMA1 RON2 block	Pf growth 48h	Shiga inhibitor	Pf growth 96h	CHX counter
CN(C)/C=N/NC(=O)c1ccccc1Cl	14%	-11%	-14%	9	-12%	-2
COc1ccc(-n2c(COc3cccc(C)c3)nnc2SCC(=O)NCc2ccco2)cc1	9%	-10%	?	35*	-18%	30*
Cc1ccc(S(=O)(=O)N2CCN(CC(=O)N(CC(C)C)c3c(N)n(CC(C)C)c(=O)[nH]c3=O)CC2)c(C)c1	0%	17%	?	-12	4.1µM*	-1
CC(C)(C)c1ccc(-c2nnc(NC(=O)c3ccccc3)s2)cc1	-21%	25%	52%	3	29%	-2
CCn1c(=O)c(C(=O)CN2CCN(S(=O)(=O)c3ccc(C)cc3C)CC2)c(N)n(Cc2ccccc2)c1=O	?	-12%	?	-3	8.3µM*	-3
COc1ccc2c(c1)OC(C)(C)C(c1ccccc1)C2c1ccc(OCCN2CCCC2)cc1 (centres undefined)	/	/	1.7µM*	/	3µM*	/
O=C(c1cccs1)N1CCC(c2nc3c(nnn3Cc3c(Cl)cccc3Cl)c(=O)[nH]2)CC1	3%	2%	5.9µM*	-1	?	-10
O=C(O)c1ccc(N/N=C/c2ccc(OC(=O)c3ccccc3Cl)cc2)cc1	35%	-15%	41%	19	158%	21*
CCc1cc(C)cc(OCCNC(=O)c2cncc(Br)c2)c1	10µM*	-2%	/	-7	?	2
CCOc1ccc(N=Nc2c(C)noc2C)cc1	5%	2%	29%	41	?	28*
O=S(=O)(NC1CCN(S(=O)(=O)c2c(F)cccc2F)CC1)c1ccc2c(c1)OCCO2	/	/	/	-13	/	7
Cc1c(C(=O)N(C)CC(=O)Nc2cccc(F)c2)oc2c(Cl)cccc12	?	-6%	2.6µM*	/	1.5µM*	/
CN(c1ccccc1)S(=O)(=O)c1ccc(Cl)c(C(=O)Nc2ccc(N3CCOCC3)cc2)c1	16µM*	-10%	?	18	?	11
Cc1ccc2cccc(OCC(=O)Nc3ccc4c(c3)OCO4)c2n1	?	-13%	-4%	48	-3%	-3
COC(=O)c1cc2c(ccn2-c2ccc(F)cc2)n1CC(=O)N1CCN(C(=O)c2ccco2)CC1	-30%	9%	?	-11	12%	-4
CCc1sc(C(=O)Nc2cc(Cl)ccc2N2CCCCC2)cc1C	?	8%	/	-15	15µM*	2
CC(=O)Nc1ccc2nc(NS(=O)(=O)c3ccc(C)cc3)sc2c1	-3%	0%	12%	-4	78%	-1
CC(=O)Oc1ccc2ccc3ccc(C(C)=O)cc3c2c1	13µM*	4%	/	/	/	/
COCCNC(=S)N(C)[C@H]1C[C@H]2c3cc(-c4ccccc4)ccc3CCN2C(=O)[C@H]1[C@H](C)O	/	2%	/	/	/	/
CN(CC(=O)Nc1ccc(F)cc1)C(=O)CSc1nnc(Cc2ccccc2)o1	?	3%[11.6 µM]	/	/	/	/
CCOc1ccc2nc(SCC(=O)NCc3ccccc3)[nH]c2c1	-11%	1%	?	/	?	-3
